Each structure is given as a SMILES string.

The source of these data is PubChem BioAssay.

Assay [1] deals with Human papillomavirus type 1a protein E7 (residues 44-93). The assay can be described thus: HPV1a E7 fragment binders on microarrays, primary screen, biochemical, small-molecule microarray, residues 44-93, 635 nm fluorescence (AID 1108).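 Also: E7 fragment applied at 1 µg/mL in TBST for 1 h at 4 C; score combines spot fluorescence with its signal to noise ratio.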 The following applies: small-molecule microarray binding, fluorescence 635 nm; higher = more signal.
Assay [2] in a line: modulators of HCV replicon luciferase signal, primary screen, HCV replication inhibitor project, Huh7 cells, luciferase reporter (AID 1109).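 Also: huh7 hepatoma cells harbouring a luciferase neomycin HCV replicon reporter; luciferase luminescence as measure of HCV replicon replication; test concentration not given here.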 Particulars: 48 h, higher = more signal.
The target of assay [3] is Left-right determination factor 2 (Homo sapiens) (UniProt O00292). The assay can be described thus: LEFTY2 binders on small-molecule microarrays, primary screen, biochemical, small-molecule microarray, 635 nm fluorescence scan (AID 1110). The following applies: LEFTY2 binding, higher = more signal.
Assay [4] has as its target Calmodulin-1 (Homo sapiens) (UniProt P0DP23). The assay can be described thus: CALM1 binders on microarrays, EGTA buffer, profiling panel, biochemical, small-molecule microarray, Cy5-labelled CALM1 (AID 1111).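 Also: labelled calmodulin applied in Tris saline Tween buffer holding calcium plus EGTA and DTT.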 Particulars: Cy5-CALM1 binding fluorescence, higher = more signal.
Assay [5] has the same target. The experiment in a line: calcium-bound CALM1 binders on microarrays, profiling panel, artefact control for SMM control-protein annotation, biochemical, small-molecule microarray, Cy5-labelled CALM1, plus calcium (AID 1112).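 Also: score merges spot fluorescence with signal to noise from triplicate slides.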 The following applies: Cy5-CALM1 binding fluorescence, higher = more signal.
Assay [6] is described as follows: small-molecule microarray binders of probe aWnt5a, primary screen, biochemical, biotinylated probe, 635/667 nm fluorescence (AID 1113).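 Also: score merges 667 nm fluorescence intensity with signal-to-noise per printed feature.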 Particulars: higher = more signal.
The nature of assay [7]: small-molecule microarray binders of probe aShh, primary screen, biochemical, biotinylated probe, 635/667 nm fluorescence (AID 1114).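 Also: probe is biotin-labelled aShh protein from a stem cell growth factor screen; measures binding of labelled protein to compounds printed on the slide; score merges feature fluorescence at 667 nm with signal-to-noise.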 The following applies: higher = more signal.
The nature of assay [8]: small-molecule microarray binders of probe aNog, primary screen, biochemical, biotinylated probe, 635/667 nm fluorescence (AID 1115).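 Also: probe is biotinylated aNog protein used at 0.15 µg/mL for 1 h at 4 C; z-score combines 667 nm fluorescence of each spot with its signal to noise.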 Particulars: higher = more signal.
In assay [9] the target is Torsin-1A-interacting protein 1 (Homo sapiens) (UniProt Q5JTV8). The experiment in a line: LAP1 binders from COS7 cell lysate, primary screen, small-molecule microarray, 635/667 nm fluorescence (AID 1116). Particulars: COS7-hLAP1 lysate binding, 635 nm fluorescence, higher = more signal.
For assay [10], the target named is Alpha-bungarotoxin (Bungarus multicinctus) (UniProt P60615). The assay can be described thus: alpha-bungarotoxin binders on microarray, profiling panel, artefact control for SMM control protein annotation, biochemical, small-molecule microarray, Alexa647 label, 635/667 nm fluorescence (AID 1117). Particulars: alpha-BTX-A647 binding fluorescence, higher = more signal.
Alpha-bungarotoxin (Bungarus multicinctus), sequence (P60615 whole entry, looked up): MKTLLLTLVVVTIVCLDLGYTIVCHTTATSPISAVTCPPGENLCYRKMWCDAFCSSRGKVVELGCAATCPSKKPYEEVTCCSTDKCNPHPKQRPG

Left-right determination factor 2 (Homo sapiens), sequence (O00292 whole entry, looked up): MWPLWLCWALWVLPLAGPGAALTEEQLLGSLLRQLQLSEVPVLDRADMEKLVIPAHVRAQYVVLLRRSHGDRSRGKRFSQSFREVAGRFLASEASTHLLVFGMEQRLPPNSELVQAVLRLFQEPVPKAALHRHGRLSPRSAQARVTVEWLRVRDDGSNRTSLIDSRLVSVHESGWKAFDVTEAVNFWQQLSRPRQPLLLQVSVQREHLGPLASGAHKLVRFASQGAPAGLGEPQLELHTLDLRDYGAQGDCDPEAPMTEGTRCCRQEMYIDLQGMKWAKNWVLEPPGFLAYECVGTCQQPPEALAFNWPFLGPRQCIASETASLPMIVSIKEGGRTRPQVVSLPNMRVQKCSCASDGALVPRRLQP
Torsin-1A-interacting protein 1 (Homo sapiens), sequence (Q5JTV8 whole entry, looked up): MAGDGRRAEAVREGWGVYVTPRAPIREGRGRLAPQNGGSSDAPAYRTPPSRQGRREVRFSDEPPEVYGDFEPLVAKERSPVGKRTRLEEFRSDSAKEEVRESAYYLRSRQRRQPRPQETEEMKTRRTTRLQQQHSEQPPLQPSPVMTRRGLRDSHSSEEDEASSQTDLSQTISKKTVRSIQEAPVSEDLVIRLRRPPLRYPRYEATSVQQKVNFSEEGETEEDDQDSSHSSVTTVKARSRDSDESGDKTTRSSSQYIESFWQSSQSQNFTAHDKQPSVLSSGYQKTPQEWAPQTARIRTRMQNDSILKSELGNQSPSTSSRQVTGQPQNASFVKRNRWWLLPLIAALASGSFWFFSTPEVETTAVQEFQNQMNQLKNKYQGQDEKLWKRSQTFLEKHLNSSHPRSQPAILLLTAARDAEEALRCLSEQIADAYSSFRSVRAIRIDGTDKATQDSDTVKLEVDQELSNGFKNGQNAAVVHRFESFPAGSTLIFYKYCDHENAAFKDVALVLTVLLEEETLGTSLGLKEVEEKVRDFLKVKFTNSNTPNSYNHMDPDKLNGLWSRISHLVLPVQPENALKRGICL

`COC(=O)[C@H](Cc1ccccc1)N[C@@H](/C=C/C1CC1)[C@H](O)Cc1ccccc1`: the composite z-score is -0.431 in assay [1]; -0.517 in assay [3]; 0.125 in assay [4]; -0.736 in [5]; 0.454 in [6]; -0.309 in assay [7]. Besides, the composite z-score was -0.349 in assay [8], 0.729 in [9] and 0.342 in assay [10]. In addition, the z-score in [2] is -0.95.

In the case of `O=C1C2C=CC(C(O)Cc3ccccc3)N(n3cnnc3)C2C(=O)N1Cc1ccccc1` (stereo not given), the composite z-score was 0.625 in assay [1]; -0.262 in assay [3]; 0.841 in assay [4]; 0.471 in assay [5]; 0.127 in assay [6]; -0.007 in [7]. Further, the composite z-score in assay [8] was found to be 0.908; in assay [9], 0.955; in assay [10], 0.165. For the same compound, the z-score in assay [2] was -0.53.

In the case of `O=C(NC1CC1)[C@@H]1c2ccccc2C(=O)N(Cc2ccccc2Cl)[C@H]1c1ccc(CO)cc1`, the composite z-score in assay [1] is 0.791; in [3], 0.697; in assay [4], 1.08; in assay [5] it was 0.287; in [6], -0.0765; in assay [7], -0.138. Besides, the composite z-score worked out at 0.233 in assay [8], 1.46 in assay [9] and 0.759 in assay [10]. For the same compound, the z-score in assay [2] was -2.09.

Regarding `C=CCOC(=O)[C@H]1[C@@H]2C(=O)O[C@@H](c3ccccc3)[C@@H](c3ccccc3)N2[C@@H](c2ccc(OCCOC(=O)[C@@H]3C[C@@H]4C(=O)N[C@@H](CCCCNC(C)=O)C(=O)N4[C@@H]3c3ccc(O)cc3)cc2)[C@]12C(=O)Nc1ccccc12`, the composite z-score was 1.32 in assay [1]; 0.515 in [3]; 1.72 in [4]; 0.365 in [5]; -0.0704 in [6]; 0.196 in assay [7]. Moreover, the results for the composite z-score in assay [8], in [9] and in assay [10] were 0.45, 0.622 and 2.51, respectively. For the same compound, the z-score in [2] was -0.413.

With `CC(C)=CCCC(C)=CC(O)C1C=CC2C(=O)N(C)C(=O)C2N1Nc1ccccc1` (stereo not given), the composite z-score in assay [1] was 1.45; in assay [3], 0.457; in assay [4], 1.99; in assay [5], 0.73; in assay [6], 0.0597; in assay [7] it was -0.0362. The composite z-score in [8] is 1.3; in assay [9], 0.524; in assay [10], 2.04. In addition, in assay [2], the z-score was -2.28.

In the case of `COCCCNC(=O)[C@@H]1c2ccccc2C(=O)N(Cc2ccccc2Cl)[C@H]1c1ccc(CO)cc1`, the composite z-score in [1] is 0.867; in assay [3], 0.67; in [4], -0.48; in assay [5], -0.613; in [6] it was -0.0792; in [7], 0.0684. Moreover, the results for the composite z-score in [8], in assay [9] and in [10] were -0.382, 1.51 and -0.195, respectively. This compound yielded a z-score in assay [2] of 0.318.

Take `CCc1cccc(NC(=O)O[C@H]2[C@H](OC(=O)Nc3ccccc3-c3ccccc3)[C@@H](OC(=O)Nc3ccccc3-c3ccccc3)[C@@H](OC)O[C@@H]2CO)c1`: the composite z-score was 1.52 in [1]; 0.3 in [3]; 1.71 in assay [4]; -0.0011 in assay [5]; 0.0839 in assay [6]; 0.432 in assay [7]. For the same compound, the figures for the composite z-score in assay [8], in assay [9] and in assay [10] were 0.572, 1.47 and 1.53, respectively. Moreover, in assay [2], the z-score is -3.79.

On to `CCCC[C@H]1OB(O)C[C@H]2C1=C(COC)C[C@H]1C(=O)N(C)C(=O)[C@H]12`, for which the composite z-score in [1] was 0.343; in [3], 0.358; in [4], 0.223; in assay [5], -0.596; in assay [6], -0.152; in assay [7], -0.0626. For the same compound, the values for the composite z-score in assay [8], in assay [9] and in assay [10] were -0.0496, -0.321 and 1.16, respectively. In addition, in assay [2], the z-score was -0.918.

`Cc1nc2cc(Br)ccc2c(=O)o1`: the composite z-score is 0.686 in assay [1]; 0.4 in assay [3]; 0.66 in assay [4]; 0.202 in assay [5]; -0.198 in assay [6]; -0.481 in assay [7]. In addition, the composite z-score in assay [8] was -0.483; in assay [9], 0.197; in assay [10], 0.206. The z-score in assay [2] is -0.569.

Turning to `Cc1ccc(N2C(=O)c3ccccc3[C@@H](C(=O)NC3CC3)[C@@H]2c2ccc(CO)cc2)nc1`, the composite z-score was -1.51 in assay [1]; -3.3 in assay [3]; -1.35 in [4]; -1.25 in assay [5]; -0.268 in assay [6]; -0.0866 in assay [7]. Further, the composite z-score in assay [8] was -0.126; in assay [9], -0.13; in [10] it was -1.36. Besides, the z-score in [2] is -0.312.

As to `CN1C=C(C(=O)OCCS(C)(=O)=O)C(C(=O)OCCS(C)(=O)=O)=CC(c2ccc(CO)cc2)=CC1C1CC1` (stereo not given), the composite z-score in assay [1] was -0.0095; in assay [3], 0.328; in assay [4], 0.405; in [5], -0.306; in [6], -0.105; in assay [7] it was -0.0681. Further, the composite z-score in assay [8] stood at 0.366; in assay [9], 1.83; in assay [10] it was 0.274. The z-score in [2] was -0.595.

Regarding `CC(C)[Si](C#Cc1ccc(Oc2ccccc2)cc1)(O[Si](C#Cc1ccc(Oc2ccccc2)cc1)(C(C)C)C(C)C)C(C)C`, the composite z-score was 0.328 in assay [1]; 0.567 in [3]; -0.185 in assay [4]; 0.307 in [5]; 0.0561 in [6]; -0.0337 in assay [7]. Further, the composite z-score in assay [8] is -0.12; in [9], 0.0811; in assay [10] it was 0.262. Moreover, in [2], the z-score was 0.651.

`CC(C)N1C(=O)c2ccccc2[C@](C)(C(=O)NCCN2CCOCC2)[C@@H]1c1ccc(CO)cc1`: the composite z-score in [1] is 0.416; in assay [3], -1.03; in assay [4], -0.454; in assay [5] it was 0.23; in assay [6], -0.139; in assay [7], -0.206. Moreover, the composite z-score in [8] is -0.213; in assay [9], 0.143; in assay [10] it was 0.0722. Moreover, the z-score in [2] is -0.366.

Consider `COc1ccccc1CN1C(=O)c2ccccc2[C@@H](C(=O)NC2CC2)[C@@H]1c1ccc(CO)cc1`, for which the composite z-score was 0.0772 in assay [1]; 0.57 in assay [3]; 0.522 in assay [4]; -0.779 in [5]; -0.0512 in assay [6]; 0.257 in [7]. The figures for the composite z-score in [8], in [9] and in assay [10] were -0.519, 0.0469 and 1.3, respectively. Also, the z-score in [2] was -1.3.

For the compound `CCCC[C@@H]1C[C@H]1[C@@H](NC(=O)c1ccco1)c1ccc(-c2ccccc2)cc1`, the composite z-score is 0.114 in assay [1]; 0.0023 in assay [3]; -0.179 in [4]; 0.0765 in assay [5]; 0.0916 in [6]; 0.104 in [7]. Besides, the results for the composite z-score in assay [8], in assay [9] and in assay [10] were 0.376, 0.425 and 0.0932, respectively. Further, the z-score in [2] was -0.971.

As to `CCOC(=O)C[C@H]1[C@H](OC(=O)c2ccc(-c3ccccc3)cc2)[C@@H](NC(=O)Cc2ccc(OC)cc2)c2cc(OCCCO)ccc2N1C(=O)c1ccccc1`, the composite z-score in assay [1] was 0.269; in assay [3] it was -0.458; in assay [4], 0.211; in assay [5], 0.0935; in assay [6] it was -0.0643; in assay [7] it was -0.17. The values for the composite z-score in [8], in [9] and in assay [10] were -0.306, 0.294 and 0.582, respectively. In assay [2], the z-score was -0.898.

Turning to `NC(=O)NCC#Cc1ccc2c(c1)[C@]1(C(=O)N2)[C@H](c2ccc(O)cc2)N2[C@H](c3ccccc3)[C@H](c3ccccc3)OC(=O)[C@H]2[C@@H]1C(=O)O`, the composite z-score in assay [1] was -0.0303; in [3], -1.09; in [4] it was 0.342; in [5], 0.521; in assay [6], -0.185; in assay [7], -0.42. Also, the composite z-score is -0.0683 in assay [8], -0.354 in assay [9] and -0.27 in assay [10]. In addition, the z-score in assay [2] is -0.708.
